From PubChem BioAssay (EPA / NIEHS)
Records with an inconclusive call do not appear. Activity calls are given as the source filed them. Rule for the calls, unless noted: active = hit-call score of the fitted dose curve at least 0.9, where 1 is the maximum; inactive = score below 0.9.

Experiments:
[1] = biological target: Estrogen-related receptor gamma (Homo sapiens) (UniProt P62508); assay: ATG_ERRg_TRANS: Attagene TRANS-FACTORIAL HepG2 Assay for human Estrogen-Related Receptor gamma (ERRg) (AID 2282977; active = hit-call score of the fitted dose curve at least 0.9, where 1 is the maximum;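 note: hits increase reporter signal over DMSO so potencies reflect activators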); settings: HepG2 Attagene TRANS reporter, ERRg transactivation
Chain of Estrogen-related receptor gamma (Homo sapiens) (P62508 whole entry, looked up, the tested form may be a part): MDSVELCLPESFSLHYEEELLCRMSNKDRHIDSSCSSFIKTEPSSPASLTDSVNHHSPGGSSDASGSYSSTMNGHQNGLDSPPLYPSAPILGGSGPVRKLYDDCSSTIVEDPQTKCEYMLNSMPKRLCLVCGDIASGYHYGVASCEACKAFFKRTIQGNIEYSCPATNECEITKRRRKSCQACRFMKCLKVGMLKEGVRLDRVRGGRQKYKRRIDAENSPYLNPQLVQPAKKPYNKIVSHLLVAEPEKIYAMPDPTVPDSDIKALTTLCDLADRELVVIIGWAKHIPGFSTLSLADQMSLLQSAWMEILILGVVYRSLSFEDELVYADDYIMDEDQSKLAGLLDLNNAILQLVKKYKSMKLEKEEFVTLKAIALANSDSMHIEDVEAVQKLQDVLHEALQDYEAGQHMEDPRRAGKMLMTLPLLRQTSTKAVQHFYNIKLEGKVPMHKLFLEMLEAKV
In short: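 HepG2 cells transiently transfected with multiplexed GAL4-UAS reporter units driven by chimeric NR-Gal4 proteins; 24 h exposure. Reporter mRNA quantified by RT-PCR, fluorescent labelling, HpaI digestion and capillary electrophoresis; gain of signal vs DMSO.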

[2] = biological target: Oxysterols receptor LXR-alpha (Homo sapiens) (UniProt Q13133); assay: ATG_LXRa_TRANS: Attagene TRANS-FACTORIAL HepG2 Assay for human Liver X Receptor alpha (LXRa) (AID 2282980; active = hit-call score of the fitted dose curve at least 0.9, where 1 is the maximum); settings: HepG2 Attagene TRANS reporter, LXRa transactivation
Chain of Oxysterols receptor LXR-alpha (Homo sapiens) (Q13133 whole entry, looked up, the tested form may be a part): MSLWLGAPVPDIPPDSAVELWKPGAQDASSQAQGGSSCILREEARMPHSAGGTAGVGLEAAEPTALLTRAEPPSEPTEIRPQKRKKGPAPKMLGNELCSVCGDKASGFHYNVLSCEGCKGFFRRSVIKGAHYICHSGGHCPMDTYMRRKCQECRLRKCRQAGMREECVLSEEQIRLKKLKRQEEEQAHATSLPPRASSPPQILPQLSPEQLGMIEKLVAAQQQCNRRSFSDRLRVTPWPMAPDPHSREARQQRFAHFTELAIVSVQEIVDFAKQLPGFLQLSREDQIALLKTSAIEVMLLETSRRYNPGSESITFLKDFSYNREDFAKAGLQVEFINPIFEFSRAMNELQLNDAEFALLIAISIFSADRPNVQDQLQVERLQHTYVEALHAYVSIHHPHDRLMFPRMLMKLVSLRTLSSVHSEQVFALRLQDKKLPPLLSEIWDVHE
In short: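 HepG2 cells were transiently transfected with multiplexed reporter units driven by chimeric LXRa–GAL4 fusion proteins, then dosed for 24 h. Reporter mRNA was quantified by RT-PCR, fluorescent labelling and capillary electrophoresis; gain of signal fitted against DMSO baseline.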

[3] = biological target: Nuclear receptor subfamily 4 group A member 2 (Homo sapiens) (UniProt P43354); assay: ATG_NURR1_TRANS: Attagene TRANS-FACTORIAL HepG2 Assay for human Nuclear Receptor Related Protein 1 (NURR1) (AID 2282985; active = hit-call score of the fitted dose curve at least 0.9, where 1 is the maximum); settings: HepG2 Attagene TRANS reporter, mRNA readout
Chain of Nuclear receptor subfamily 4 group A member 2 (Homo sapiens) (P43354 whole entry, looked up, the tested form may be a part): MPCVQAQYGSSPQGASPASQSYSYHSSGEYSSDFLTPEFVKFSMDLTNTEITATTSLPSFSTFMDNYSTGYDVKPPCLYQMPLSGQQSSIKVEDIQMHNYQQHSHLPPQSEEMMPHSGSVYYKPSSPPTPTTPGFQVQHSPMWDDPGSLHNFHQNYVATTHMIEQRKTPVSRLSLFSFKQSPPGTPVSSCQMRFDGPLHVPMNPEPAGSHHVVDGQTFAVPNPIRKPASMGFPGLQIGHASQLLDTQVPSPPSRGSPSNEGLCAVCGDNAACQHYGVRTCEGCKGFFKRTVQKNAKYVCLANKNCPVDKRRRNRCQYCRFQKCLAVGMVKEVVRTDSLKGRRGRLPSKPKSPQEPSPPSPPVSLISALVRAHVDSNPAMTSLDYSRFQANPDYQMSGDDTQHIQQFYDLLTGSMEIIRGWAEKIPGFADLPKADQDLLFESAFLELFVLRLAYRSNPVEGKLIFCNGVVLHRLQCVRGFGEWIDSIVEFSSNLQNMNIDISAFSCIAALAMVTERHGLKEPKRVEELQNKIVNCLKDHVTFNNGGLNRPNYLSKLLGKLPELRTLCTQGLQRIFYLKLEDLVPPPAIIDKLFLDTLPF
In short: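 Transient transfection of HepG2, human liver cells, with multiple GAL4-UAS reporter transcription units. Cells dosed 24 h, RNA isolated, reverse-transcribed, PCR-amplified, FAM-labelled, HpaI-digested, sized by capillary electrophoresis. DMSO served as negative control.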

[4] = biological target: Transcriptional activator Myb (Homo sapiens) (UniProt P10242); assay: ATG_Myb_CIS: Attagene CIS-FACTORIAL HepG2 Assay for human Myeloblastosis (Myb) Proto-Oncogene Transcription Factor (AID 2282986); settings: HepG2 Attagene CIS-FACTORIAL Myb reporter transcription; actives raise or lower the signal
Chain of Transcriptional activator Myb (Homo sapiens) (P10242 whole entry, looked up): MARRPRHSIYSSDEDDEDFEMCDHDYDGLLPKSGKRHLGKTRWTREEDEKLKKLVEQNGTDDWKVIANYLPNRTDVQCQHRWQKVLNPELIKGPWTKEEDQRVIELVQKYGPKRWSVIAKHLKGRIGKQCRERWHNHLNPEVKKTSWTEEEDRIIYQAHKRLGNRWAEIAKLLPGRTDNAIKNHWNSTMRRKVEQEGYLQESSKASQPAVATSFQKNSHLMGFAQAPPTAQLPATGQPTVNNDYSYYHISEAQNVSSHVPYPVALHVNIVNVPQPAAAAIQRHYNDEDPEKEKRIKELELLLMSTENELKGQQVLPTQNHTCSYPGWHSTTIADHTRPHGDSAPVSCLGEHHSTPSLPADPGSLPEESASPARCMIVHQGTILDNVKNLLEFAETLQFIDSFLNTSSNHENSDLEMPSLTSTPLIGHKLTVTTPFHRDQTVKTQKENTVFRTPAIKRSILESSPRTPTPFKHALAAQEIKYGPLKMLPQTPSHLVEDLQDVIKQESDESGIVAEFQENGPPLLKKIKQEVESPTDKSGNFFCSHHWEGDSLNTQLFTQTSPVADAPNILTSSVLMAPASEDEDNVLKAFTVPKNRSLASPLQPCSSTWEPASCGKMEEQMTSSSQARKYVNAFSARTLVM
In short: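 Multiplexed cis-reporter system in HepG2: transient transfection, 24 h treatment, mRNA readout by RT-PCR and capillary electrophoresis. Both increases and decreases are scored versus DMSO negative control.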

[5] = biological target: Nuclear respiratory factor 1 (Homo sapiens) (UniProt Q16656); assay: ATG_NRF1_CIS: Attagene CIS-FACTORIAL HepG2 Assay for human Nuclear Respiratory Factor 1 (NRF1) Orphan Gene (AID 2282987); settings: HepG2 NRF1 cis-element reporter, Attagene multiplex; actives raise or lower the signal
Chain of Nuclear respiratory factor 1 (Homo sapiens) (Q16656 whole entry, looked up): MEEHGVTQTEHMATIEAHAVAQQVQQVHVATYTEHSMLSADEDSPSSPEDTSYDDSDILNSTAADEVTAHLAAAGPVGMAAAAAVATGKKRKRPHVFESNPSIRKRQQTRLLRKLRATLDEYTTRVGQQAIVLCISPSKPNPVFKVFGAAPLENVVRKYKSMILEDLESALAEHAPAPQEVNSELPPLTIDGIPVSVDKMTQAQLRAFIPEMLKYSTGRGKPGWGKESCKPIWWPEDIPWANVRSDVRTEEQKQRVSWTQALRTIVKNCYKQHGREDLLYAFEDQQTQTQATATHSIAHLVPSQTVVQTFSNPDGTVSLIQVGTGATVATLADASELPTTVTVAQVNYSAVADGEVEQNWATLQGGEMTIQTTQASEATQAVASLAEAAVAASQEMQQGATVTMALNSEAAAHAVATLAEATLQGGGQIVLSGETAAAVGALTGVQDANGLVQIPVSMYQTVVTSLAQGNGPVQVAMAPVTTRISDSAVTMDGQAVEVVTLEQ
In short: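 Endogenous factor activity was captured via cis-element-driven reporter transcripts in HepG2 cells. Following 24 h chemical treatment, transcripts were quantified by RT-PCR and capillary electrophoresis.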

[6] = ATG_NFI_CIS: Attagene CIS-FACTORIAL HepG2 Assay for human Nuclear Factor I (NFI) (AID 2282989); settings: HepG2 cis-regulatory reporter, NFI response element transcription; actives raise or lower the signal
In short: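 Transfected HepG2 liver cells, exposed 24 h, supplied total RNA for oligo(dT) reverse transcription and reporter-specific PCR. Labelled, HpaI-cut fragments were sized by capillary electrophoresis; DMSO set the baseline for bidirectional fitting.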

[7] = biological target: Myc proto-oncogene protein (Homo sapiens) (UniProt P01106); assay: ATG_Myc_CIS: Attagene CIS-FACTORIAL HepG2 Assay for human Myelocytomatosis (Myc) Proto-Oncogene Transcription Factor (AID 2282990); settings: HepG2, Attagene cis-reporter transcription factor activity; actives raise or lower the signal
In short: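 HepG2, transient MRTU transfection (cis promoters, endogenous TFs); 24 h dosing; TriZol RNA → oligo(dT) RT → PCR → 6-FAM primer extension → HpaI cut → CE. Bidirectional fit vs DMSO.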

[8] = ATG_NF_kB_CIS: Attagene CIS-FACTORIAL HepG2 Assay for human Nuclear Factor Kappa B (NF-kB) (AID 2282991); settings: HepG2 Attagene cis-factorial NF-kB reporter mRNA; actives raise or lower the signal
In short: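 After 24 h compound incubation, transfected HepG2 cells yield total RNA; reporter cDNA is PCR-amplified, end-labelled with 6-FAM, HpaI-digested and analysed on a genetic analyser. Endogenous factor activity, DMSO-referenced bidirectional fit.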

[9] = ATG_NRF2_ARE_CIS: Attagene CIS-FACTORIAL HepG2 Assay for human Nuclear Factor Erythroid 2 Related Factor 2 (NFR2) response to Antioxidant Response Elements (ARE) (AID 2282992); settings: HepG2 Attagene ARE/NRF2 reporter, transcription factor activity; actives raise or lower the signal;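 for AC50: reporter mRNA level measured by RT-PCR and capillary electrophoresis fluorescence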
In short: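 Cis-factorial assay: transfected HepG2 reporter library, 24 h dosing, mRNA readout via RT-PCR/CE; DMSO-referenced bidirectional analysis.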

[10] = ATG_Oct_MLP_CIS: Attagene CIS-FACTORIAL HepG2 Assay for human Octamer-Binding Transcription Factor (Oct) (AID 2282993); settings: HepG2 Attagene cis-factorial Oct reporter, mRNA; actives raise or lower the signal
In short: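 Using HepG2 cells bearing transfected cis-reporter constructs, mRNA induction was read after 24 h by fluorescent RT-PCR and capillary electrophoresis, with DMSO defining baseline for gain- or loss-of-signal fits.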

[11] = biological target: Cellular tumor antigen p53 (Homo sapiens) (UniProt P04637); assay: ATG_p53_CIS: Attagene CIS-FACTORIAL HepG2 Assay for human p53 Transcription Factor (AID 2282994); settings: HepG2 p53 cis-element reporter, Attagene mRNA; actives raise or lower the signal
Chain of Cellular tumor antigen p53 (Homo sapiens) (P04637 whole entry, looked up): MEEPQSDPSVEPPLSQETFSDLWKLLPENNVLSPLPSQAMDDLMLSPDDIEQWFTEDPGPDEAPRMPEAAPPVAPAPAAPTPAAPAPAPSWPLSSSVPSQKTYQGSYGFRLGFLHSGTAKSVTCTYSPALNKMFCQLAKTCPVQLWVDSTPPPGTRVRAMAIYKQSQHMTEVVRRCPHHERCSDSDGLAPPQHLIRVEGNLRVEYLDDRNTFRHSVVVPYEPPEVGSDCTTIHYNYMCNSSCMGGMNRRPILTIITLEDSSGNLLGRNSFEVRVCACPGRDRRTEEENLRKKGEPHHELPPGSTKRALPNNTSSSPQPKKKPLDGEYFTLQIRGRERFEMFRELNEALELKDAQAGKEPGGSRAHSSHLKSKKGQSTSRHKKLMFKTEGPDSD
In short: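 Using HepG2 hepatoma cells carrying cis-acting multiplexed reporters, mRNA induction is detected after a 24 h exposure. Gain- and loss-of-signal responses are fitted relative to DMSO-treated cells.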

[12] = biological target: Glucocorticoid receptor (Homo sapiens) (UniProt P04150); assay: ATG_GR_TRANS: Attagene TRANS-FACTORIAL HepG2 Assay for human Glucocorticoid Receptor (GR) (AID 2282978; active = hit-call score of the fitted dose curve at least 0.9, where 1 is the maximum;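 note: activators score as hits since higher reporter transcript over DMSO is fitted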); settings: HepG2 Attagene TRANS GR reporter, mRNA transcription
Chain of Glucocorticoid receptor (Homo sapiens) (P04150 whole entry, looked up, the tested form may be a part): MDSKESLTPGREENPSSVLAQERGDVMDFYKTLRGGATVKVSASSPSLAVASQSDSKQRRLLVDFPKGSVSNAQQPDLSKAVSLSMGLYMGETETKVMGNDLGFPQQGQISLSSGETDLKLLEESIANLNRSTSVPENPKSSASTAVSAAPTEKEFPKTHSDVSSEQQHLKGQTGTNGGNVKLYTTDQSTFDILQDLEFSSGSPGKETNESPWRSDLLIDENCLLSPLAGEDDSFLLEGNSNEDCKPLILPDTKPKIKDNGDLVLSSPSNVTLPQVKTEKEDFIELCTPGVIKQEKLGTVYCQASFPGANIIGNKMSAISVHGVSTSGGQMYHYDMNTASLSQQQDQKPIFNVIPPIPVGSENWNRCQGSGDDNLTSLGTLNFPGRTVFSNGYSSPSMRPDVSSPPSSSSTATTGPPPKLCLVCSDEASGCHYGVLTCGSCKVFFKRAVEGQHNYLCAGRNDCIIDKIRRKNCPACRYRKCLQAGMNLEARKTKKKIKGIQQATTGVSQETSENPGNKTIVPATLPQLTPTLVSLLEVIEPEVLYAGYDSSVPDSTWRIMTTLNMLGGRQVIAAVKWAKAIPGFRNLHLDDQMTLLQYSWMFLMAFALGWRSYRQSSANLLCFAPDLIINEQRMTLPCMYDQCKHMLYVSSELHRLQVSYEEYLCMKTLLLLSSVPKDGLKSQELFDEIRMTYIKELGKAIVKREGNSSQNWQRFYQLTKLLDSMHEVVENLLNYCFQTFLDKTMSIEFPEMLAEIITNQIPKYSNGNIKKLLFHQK
In short: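 HepG2 transient transfection, multiple reporter units, GAL4-UAS under NR-GAL4 chimera control. 24 h treatment. Reporter mRNA by RT-PCR/CE fluorescence, DMSO as negative control.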

[13] = biological target: Oxysterols receptor LXR-beta (Homo sapiens) (UniProt P55055); assay: ATG_LXRb_TRANS: Attagene TRANS-FACTORIAL HepG2 Assay for human Liver X Receptor beta (LXRb) (AID 2282981; active = hit-call score of the fitted dose curve at least 0.9, where 1 is the maximum); settings: HepG2 Attagene TRANS GAL4-LXRb reporter, mRNA
Chain of Oxysterols receptor LXR-beta (Homo sapiens) (P55055 whole entry, looked up, the tested form may be a part): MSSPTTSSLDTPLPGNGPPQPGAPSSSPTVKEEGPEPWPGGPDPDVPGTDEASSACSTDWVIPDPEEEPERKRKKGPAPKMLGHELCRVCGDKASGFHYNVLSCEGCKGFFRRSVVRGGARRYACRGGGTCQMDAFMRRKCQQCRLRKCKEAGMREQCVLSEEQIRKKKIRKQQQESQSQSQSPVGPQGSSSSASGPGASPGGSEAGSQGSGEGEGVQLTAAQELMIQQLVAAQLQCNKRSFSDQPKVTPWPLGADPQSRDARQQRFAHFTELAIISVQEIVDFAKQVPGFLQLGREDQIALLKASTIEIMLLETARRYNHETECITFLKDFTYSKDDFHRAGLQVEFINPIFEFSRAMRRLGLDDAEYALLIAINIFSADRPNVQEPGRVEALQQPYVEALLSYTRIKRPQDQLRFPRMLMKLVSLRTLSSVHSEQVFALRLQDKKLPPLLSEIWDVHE
In short: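 Transient transfection HepG2 (multiplexed RTUs, GAL4-UAS); NR-Gal4 chimera; 24 h exposure; RNA → RT-PCR → 6-FAM primer extension → HpaI → CE; increase vs DMSO.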

[14] = biological target: Hepatocyte nuclear factor 4-alpha (Homo sapiens) (UniProt P41235); assay: ATG_HNF4a_TRANS: Attagene TRANS-FACTORIAL HepG2 Assay for human Hepatocyte Nuclear Factor 4 alpha (HNF4a) (AID 2282982; active = hit-call score of the fitted dose curve at least 0.9, where 1 is the maximum); settings: HepG2 HNF4a transactivation reporter, mRNA readout
In short: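 Readout is fluorescent reporter-transcript fragments resolved by capillary electrophoresis after RT-PCR from HepG2 cells dosed for 24 h. Cells carried transfected GAL4-UAS reporter constructs measuring exogenous NR-GAL4 chimera activity; DMSO served as baseline.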

[15] = ATG_M_06_TRANS: Attagene TRANS-FACTORIAL HepG2 Assay for M06 Transcription Factor (Internal Marker) (AID 2282983; active = hit-call score of the fitted dose curve at least 0.9, where 1 is the maximum;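 note: reporter transcript level by RT-PCR then capillary electrophoresis fluorescence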); settings: HepG2 Attagene TRANS M06 internal marker reporter
In short: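 HepG2 cells transiently transfected with multiplexed GAL4-UAS reporter transcription units; after 24 h compound exposure, reporter mRNA measured by RT-PCR, FAM-labelled primer extension, HpaI digestion and capillary electrophoresis. Gain-of-signal fitted versus DMSO baseline; background control readout.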

[16] = ATG_M_32_TRANS: Attagene TRANS-FACTORIAL HepG2 Assay for M32 Transcription Factor (Internal Marker) (AID 2282984; active = hit-call score of the fitted dose curve at least 0.9, where 1 is the maximum); settings: HepG2 Attagene TRANS M32 internal marker reporter
In short: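 Measures reporter mRNA induction in human HepG2 liver cells after 24 h chemical treatment. Transcripts from transiently transfected GAL4-UAS reporter units are amplified, fluorescently labelled and sized by capillary electrophoresis; gain of signal relative to DMSO.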

[17] = biological target: Bile acid receptor (Homo sapiens) (UniProt Q96RI1); assay: ATG_FXR_TRANS: Attagene TRANS-FACTORIAL HepG2 Assay for Farnesoid X Receptor (FXR) (AID 2282979; active = hit-call score of the fitted dose curve at least 0.9, where 1 is the maximum;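 note: hits raise reporter mRNA above DMSO so AC50 marks FXR activation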); settings: HepG2 Attagene TRANS FXR-GAL4 reporter transcription
Chain of Bile acid receptor (Homo sapiens) (Q96RI1 whole entry, looked up, the tested form may be a part): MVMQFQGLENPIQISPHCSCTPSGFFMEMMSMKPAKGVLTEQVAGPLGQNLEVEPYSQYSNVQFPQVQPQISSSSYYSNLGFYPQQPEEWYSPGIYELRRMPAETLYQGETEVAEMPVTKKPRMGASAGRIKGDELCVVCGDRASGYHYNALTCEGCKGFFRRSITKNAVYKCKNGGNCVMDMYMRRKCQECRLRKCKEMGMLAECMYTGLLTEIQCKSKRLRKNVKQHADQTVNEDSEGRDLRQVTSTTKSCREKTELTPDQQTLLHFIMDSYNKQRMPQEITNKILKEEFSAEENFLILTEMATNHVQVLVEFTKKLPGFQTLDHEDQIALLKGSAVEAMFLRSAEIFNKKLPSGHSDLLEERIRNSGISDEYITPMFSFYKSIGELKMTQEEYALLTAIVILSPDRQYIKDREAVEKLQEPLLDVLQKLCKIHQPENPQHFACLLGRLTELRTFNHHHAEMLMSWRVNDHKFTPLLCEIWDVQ
In short: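 HepG2 cells transiently transfected with reporter constructs in which a chimeric FXR-GAL4 protein drives a GAL4-UAS reporter; 24 h compound exposure. Reporter mRNA measured by RT-PCR, FAM labelling, HpaI digestion and capillary electrophoresis; gain-of-signal versus DMSO.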

[18] = BSK_3C_TissueFactor: BioMAP Diversity Plus: 3C Assay for Tissue Factor Biomarker Activity (AID 2282997); settings: BioMAP 3C HUVEC, tissue factor biomarker readout; actives raise or lower the signal
In short: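 Primary human umbilical vein endothelial cells in the 3C system were exposed to test chemical for 24 h, then Tissue Factor measured by ELISA. Activity was fitted bidirectionally against DMSO as negative control and baseline.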

[19] = BSK_3C_VCAM1: BioMAP Diversity Plus: 3C Assay for Vascular cell adhesion molecule 1 (VCAM1) Biomarker Activity (AID 2282999); settings: BioMAP 3C HUVEC, VCAM1 ELISA, cytokine-stimulated; actives raise or lower the signal
In short: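 Endothelial cells from human umbilical vein are treated with test chemical. At 24 h, VCAM-1 is measured by ELISA, and responses in either direction are fitted relative to DMSO.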

Measured: AC50

Cc1cc(N)n(-c2ccccc2)n1
not listed: [12] | [13] | [14] | [15] | [16] | [17] | [18] | [19]
inactive: all other assays above

COc1ccc2[nH]cc(CCNC(C)=O)c2c1
not listed: [17] | [18] | [19]
inactive: all other assays above

CC(C)OB(OC(C)C)OC(C)C
not listed: [2] | [5] | [11] | [15] | [18] | [19]
inactive: all other assays above

Nc1ccc(O)c(N)c1
active: [9] 43.9 µM
inactive: [1] | [13] | [16] | [3] | [4] | [5] | [6] | [7] | [10] | [11]

Cc1cccc(C)c1
inactive: [1] | [12] | [15] | [3] | [4] | [5] | [6] | [7] | [9] | [10]

CCCCOCCOCCOCCO
not listed: [5] | [10] | [11] | [12] | [15] | [17] | [18] | [19]
inactive: all other assays above

CC(=O)N(C)C
inactive: [1] | [12] | [4] | [7] | [10] | [11]

O=C1CCCCCCCCCCCC(=O)OCCO1
not listed: [2] | [8] | [11] | [15] | [17] | [18] | [19]
inactive: all other assays above

C=C1CC/C=C(\C)CC[C@@H]2[C@@H]1CC2(C)C
active: [9] 100 µM | [18] 16.8 µM | [19] 30.1 µM
not listed: [2] | [11] | [12] | [13] | [14]
inactive: all other assays above

O=C(O)c1ccccc1O
inactive: [1] | [13] | [16] | [4] | [5] | [6] | [7] | [9]

Cc1cc(O)c2c(c1)C(=O)c1cc(O)cc(O)c1C2=O
active: [6] 8.34 µM | [8] 17.4 µM | [9] 4.77 µM | [10] 8.59 µM
not listed: [12] | [16] | [17] | [18] | [19]
inactive: all other assays above

CCOc1ccc(NC(C)=O)cc1
inactive: [1] | [12] | [2] | [14] | [16] | [4] | [5] | [6] | [7] | [9]

COC(=O)C(C)Oc1ccc(Oc2ncc(C(F)(F)F)cc2Cl)cc1 (stereo unspecified)
active: [5] 137 µM
not listed: [2] | [8] | [10] | [12] | [17] | [18] | [19]
inactive: all other assays above

O=C(O)c1cc2ccccc2cc1O
not listed: [11] | [12] | [17] | [18] | [19]
inactive: all other assays above

C=COCC1CCC(COC=C)CC1 (stereo unspecified)
active: [9] 179 µM
inactive: [1] | [12] | [2] | [16] | [3] | [4] | [5] | [6] | [7] | [10]

C=CC(=O)OCC(CO)(COC(=O)C=C)COC(=O)C=C
active: [4] 180 µM | [18] 0.137 µM | [19] 0.0478 µM
not listed: [2] | [8] | [11] | [12] | [16] | [17]
inactive: all other assays above

COc1ccccc1O
inactive: [12] | [17] | [13] | [4] | [5] | [6] | [7] | [8] | [9] | [10]

CCCCCC(=O)O[C@]1(C(C)=O)CC[C@H]2[C@@H]3CCC4=CC(=O)CC[C@]4(C)[C@H]3CC[C@@]21C
active: [12] 0.476 µM | [3] 8.77 µM | [5] 8.32 µM | [9] 12.6 µM
not listed: [1] | [11] | [14] | [18] | [19]
inactive: all other assays above

CC(C)CCOC(=O)CC(C)C
not listed: [1] | [11] | [15] | [18] | [19]
inactive: all other assays above

CCC(C)(C)C1CCC(=O)CC1
inactive: [1] | [13] | [4] | [5] | [6] | [7] | [8] | [9] | [10] | [11]

CCC(C)(C)c1cc(O)c(C(C)(C)CC)cc1O
inactive: [12] | [13] | [15] | [7] | [10]
active: [17] 3.06 µM | [4] 9.69 µM | [5] 12.3 µM | [6] 5.78 µM | [8] 60.4 µM | [9] 3.81 µM | [11] 33.4 µM
